In the library only some 5.8% were active in any assay of this set; here they are far more common.
TRPV1 ag: HTS Assay for Compounds that Act as Agonists of the Vanilloid Receptor 1; Transient receptor potential cation channel subfamily V member 1 (Homo sapiens), Q8NER1; TRPV1-expressing cells, Fluo-8 calcium influx, agonist mode; activation, % at 8.33 µM; 320,000 tested, 0.19% active; in the data active means activation above about 80%; inconclusive means between about 30% and that limit; further: 0% is about no effect
Target sequence (Q8NER1 whole entry, looked up): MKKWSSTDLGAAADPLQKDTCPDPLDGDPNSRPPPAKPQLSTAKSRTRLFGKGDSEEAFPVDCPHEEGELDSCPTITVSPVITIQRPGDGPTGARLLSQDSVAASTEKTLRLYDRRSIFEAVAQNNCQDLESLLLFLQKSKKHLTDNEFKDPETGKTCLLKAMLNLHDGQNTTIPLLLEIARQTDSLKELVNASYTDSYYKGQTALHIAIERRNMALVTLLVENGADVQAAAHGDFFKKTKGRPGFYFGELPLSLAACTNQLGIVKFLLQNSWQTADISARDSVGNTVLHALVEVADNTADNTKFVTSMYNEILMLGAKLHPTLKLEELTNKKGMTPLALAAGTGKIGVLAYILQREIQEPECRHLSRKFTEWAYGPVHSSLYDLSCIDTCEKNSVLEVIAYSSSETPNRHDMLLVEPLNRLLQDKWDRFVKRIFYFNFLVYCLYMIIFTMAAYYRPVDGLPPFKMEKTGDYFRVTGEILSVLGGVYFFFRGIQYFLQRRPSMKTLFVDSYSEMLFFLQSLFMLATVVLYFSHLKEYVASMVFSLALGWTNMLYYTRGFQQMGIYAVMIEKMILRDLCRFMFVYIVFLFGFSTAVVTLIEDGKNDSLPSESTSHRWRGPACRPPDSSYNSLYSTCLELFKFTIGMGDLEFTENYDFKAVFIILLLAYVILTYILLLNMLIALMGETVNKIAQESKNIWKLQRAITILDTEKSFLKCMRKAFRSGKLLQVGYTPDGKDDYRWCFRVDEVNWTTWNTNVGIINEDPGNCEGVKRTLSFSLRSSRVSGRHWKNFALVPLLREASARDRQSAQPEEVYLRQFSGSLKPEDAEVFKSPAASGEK
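TRPV1-expressing cells were cultured overnight at 35.5C and loaded with Fluo-8 calcium dye for 40 to 90 min at room temperature. After a 10 s baseline, compound was added and calcium influx was read kinetically for 3 min (ex 480/em 520 nm).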
VP16 counter: VP16 counterscreen qHTS for inhibitors of ROR gamma transcriptional activity; Potency, µM (highest dose often 53.6 µM), for inactives: top-dose activity, negative = inhibition, hits mostly inhibitors; 310,000 tested, 3.5% active; AID 2546, 2010; Drosophila S2 Gal4-VP16 UAS-luciferase, luminescence, 20 h;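 further: Gal4-VP16 expression switched on by copper sulfate through the metallothionein promoter; potency means the concentration at half of the fitted maximal effect; on the % scale 0 is the no-effect control and ±100 the full control effect; nearly all actives have a fitted effect of over 50% in size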
RORgamma inh: qHTS for inhibitors of ROR gamma transcriptional activity; Nuclear receptor ROR-gamma (Mus musculus), P51450; Drosophila S2 Gal4-RORgamma UAS-luciferase reporter, 20 h; Potency, µM (highest dose often 53.6 µM), inactives show top-dose activity change, negative = inhibition, usual class: inhibitors; 310,000 tested, 5.4% active; further: potency means the concentration at half of the fitted maximal effect; on the % scale 0 is the no-effect control and ±100 the full control effect; nearly all actives have a fitted effect of over 60% in size
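Read-out: Photinus luciferase luminescence; inhibitors lower reporter signal. Insect Schneider cells with Gal4-ROR gamma fusion under metallothionein promoter, UAS reporter; 700 uM final copper sulfate induction, 20 hr, ambient temperature.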
uPA surface inh: qHTS for Inhibitors of Cell Surface uPA Generation. cell surface uPA generation assay, qHTS. Potency, µM (doses to about 38.3 µM), without a hit: at the top dose activity change, negative = inhibition, actives largely listed as inhibitors. 330,000 tested, 0.31% active. AID 540303, 2011; active means well fitted inhibition curve with a large enough effect; inconclusive means small, poorly fitted or top-dose-only effect; inactive means no such curve, though single readings can be large or run the other way; tested in mouse RAW 264.7 cells; further: potency means the concentration at half of the fitted maximal effect; on the % scale 0 is the no-effect control and ±100 the full control effect; nearly all actives have a fitted effect of over 55% in size
TRPV1 potentiator: HTS Assay for Compounds that Act as Potentiators of the Vanilloid Receptor 1; Transient receptor potential cation channel subfamily V member 1 (Homo sapiens), Q8NER1; TRPV1-expressing cells, Fluo-8 calcium influx, capsaicin EC20 potentiation; potentiation, % at 8.33 µM; 320,000 tested, 0.02% active; in the data active means potentiation above about 80%; inconclusive means between about 30% and that limit; further: 0% is about no effect
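Cells expressing TRPV1 were dye-loaded with Fluo-8 and read kinetically: 10 s baseline, 3 min after compound (agonist portion), then 2 min after EC20 capsaicin (allosteric enhancer portion). Calcium-bound dye fluorescence at 480/520 nm.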
The depositor's hits bear a star; i = inactive; ? = inconclusive; . = no result shown; [ ] = remark or other dose. Unless noted, the call rests on the fitted dose curve; in most records, active means well fitted curve in the direction sought with a large enough effect; inconclusive means small, poorly fitted or top-dose-only effect, or another doubt; inactive means no such curve, though single readings can be large; an effect the other way counts as inactive or inconclusive.

SMILES | TRPV1 ag | VP16 counter | RORgamma inh | uPA surface inh | TRPV1 potentiator
c1ccc(Nc2nc3ccccc3[nH]2)nc1 | 0 | ? | 2µM* | -8% | 18
Cc1ccc(S(=O)(=O)/N=C2\C=C(NS(=O)(=O)c3ccccc3)C(=O)c3ccccc32)c(C)c1 | . | . | . | 2% | .
COc1ccc(C(=O)N/N=C/c2ccc3cccc(O)c3n2)cc1 | 1 | 4µM* | 1.4µM* | -1% | 7
COc1ccccc1NC(=O)COC(=O)COc1cccc2c1OC(C)(C)C2 | 3 | . | . | 3% | 1
COc1ccc(CCN(C)C(=S)Nc2ccc(SC(F)F)cc2)cc1OC | 0 | ? | 20µM* | -1% | 3
S=c1[nH]nc(-c2cc(-c3ccco3)[nH]n2)n1-c1cccc2ccccc12 | 0 | -2% | 24% | -4% | -16
CCC(CC)c1nnc(NC(=O)c2cc(C(=O)OC)cc([N+](=O)[O-])c2)s1 | 1 | ? | 7.1µM* | 4% | -25
O=C(NC1CCCCCCC1)c1cc(F)c(F)cc1Cl | 4 | -17% | 43% | -8% | -6
Cc1ccc(C(=O)COC(=O)CCN2C(=O)C3C4C=CC(C5CC45)C3C2=O)cc1 (stereo unspecified) | -2 | -2% | 0% | 5% | 13
O=C1Oc2ccccc2C(=O)C1C(CC(O)c1ccc(-c2ccc(Br)cc2)cc1)c1ccccc1 (stereo unspecified) | . | -9% | ? | . | .
O=C(O)c1ccc(CSc2nc3ccccc3c(=O)n2-c2ccccc2)cc1 | 0 | 13% | 44% | -12% | -3
COc1ccc(CNC(=S)N/N=C/c2ccc(OC)c(OC)c2)cc1 | -1 | ? | 11µM* | -3% | 13
CC(=O)N1CCc2cc(S(=O)(=O)Nc3cccc(C(F)(F)F)c3)ccc21 | -2 | 5µM* | ? | -6% | 4
CCOC(=O)C1=C(c2ccccc2)NC(=S)NC1C (stereo unspecified) | -5 | ? | 10µM* | 0% | 18
O=[N+]([O-])C(=C1Nc2ccccc2N1)/C(Cl)=C(/Cl)Br | 2 | -27% | ? | ? | 1
Cc1cccc(N2C(=O)CC(Sc3ccccc3C(=O)O)C2=O)c1 (stereo unspecified) | 0 | 5µM* | ? | 6% | 0
FC(F)(F)c1cc(CO[C@H]2CCCN[C@H]2c2ccccc2)cc(C(F)(F)F)c1 | . | -28% | 25µM* | . | .
Cc1ccc(NC(=S)N(C)C(c2ccccc2)c2ccccc2)cc1C | 22 | 10µM* | 3.5µM* | ? | 16
CCOC(=O)c1c(C)oc2c1c(C(c1ccccc1)N1CCOCC1)c(O)c1ccccc12 (stereo unspecified) | -1 | 10µM* | ? | . | 18
COCCC(=O)Nc1ccc2c(c1)CN(C(=O)c1ccc(CSC)o1)CC2 | 7 | 1% | 40% | 0% | -3
O=C(N/N=C/c1ccc(O)cc1O)/C(=C/c1ccccc1)CCO | 2 | ? | 11µM* | -11% | 3
CNC(=O)CSCc1c(Cl)cccc1Cl | -1 | -6% | -20% | -3% | 5
Cc1ccc(NC(=O)CN(C)C(=O)c2cccnc2Nc2cccc(C(F)(F)F)c2)cc1 | 5 | 13µM* | ? | -1% | -2
COC(=O)CSc1nc(N)c2c3c(sc2n1)C(c1ccccc1)SC(c1ccccc1)C3 (stereo unspecified) | 0 | 11µM* | 10µM* | -5% | ?
CCc1cccc(NC(=O)c2cnn(-c3ccccc3)c2C)c1 | -2 | -29% | -27% | ? | -1
SMILES | TRPV1 ag | VP16 counter | RORgamma inh | uPA surface inh | TRPV1 potentiator
COc1cc(N=Nc2ccc3ccccc3c2)ccc1O | 4 | -29% | 13%[1.91 µM] | 3.2µM* | -1
COc1ccc(-c2c3c(=O)n(C)c(=O)n(C)c3cn2Cc2cccnc2)cc1 | -2 | 6% | 13%[10 µM] | 0% | 8
CN(/N=C/c1cc(Cl)cc(Cl)c1O)C(=S)NC(C)(C)C | 0 | 16µM* | ? | 12% | -7
CC1CCN(c2nc(/C=C/c3ccccc3)nc3ccccc23)CC1 | 29 | ? | 16µM* | -10% | -7
COc1ccc(S(=O)(=O)N(CCO)c2ccccc2CN(C)CC=Cc2ccc(Cl)cc2)cc1 | . | 14µM* | -40% | . | .
Cn1c(=O)c(CCc2ccccc2)nc2cnc(Oc3ccccc3)nc21 | . | -2% | 27% | . | .
CSCCC(NC(=O)c1ccco1)C(=O)OCc1cc([N+](=O)[O-])cc2c1OCOC2 (stereo unspecified) | 3 | -2% | 18% | 0% | 18
COc1ccc(/C=N/NC(=S)Nc2ccccc2)cc1COc1cccc(C)c1C | 1 | 0.71µM* | 0.35µM* | 7% | 8
Cc1cc(C)nc(N/N=C/c2ccccc2OCc2ccc(Br)cc2)n1 | ? | ? | 7.1µM* | 5% | -19
COC(=O)c1sc(N)c(C(=O)OC)c1COC(=O)c1c(C)noc1C | 27 | -9% | -9% | . | -29
CC(=O)CSc1cc(C)nc2c(-c3ccccc3)c(C)nn12 | -1 | -17% | ? | -6% | 1
Cc1nc2c(-c3ccccc3)cnn2c(N)c1-c1ccccc1 | 4 | ? | 0.79µM* | -5% | -14
CCOC(=O)C1=C(c2ccccc2)NC(=S)NC1c1cccc([N+](=O)[O-])c1 (stereo unspecified) | 6 | ? | ? | 10% | -1
CCOc1ccc(/C=N/n2c(-c3ccccc3)n[nH]c2=S)cc1 | 20 | ? | 1.6µM* | -6% | 0
O=C(O)CCCn1cc(NC(=O)c2c(F)cccc2F)cn1 | -5 | -1% | -26% | 6% | ?
Cc1nnc(N/N=C/c2c(Cl)cccc2Cl)n1N | -1 | ? | ? | -3% | 6
CCN=c1scc(-c2ccc(F)cc2)n1/N=C/c1ccccn1 | 5 | 2% | 18µM* | -9% | 6
CCCCc1c(C)nn(-c2nnc3c4ccccc4n(CC)c3n2)c1C | ? | 4µM* | 1.8µM* | 0% | -16
CCOC(=O)Cc1csc(NC(=O)NC2(C(F)(F)F)Oc3ccc(Cl)cc3O2)n1 (stereo unspecified) | 0 | ? | -5% | -9% | 24
CCn1cnc2cc(NCc3cccs3)ccc21 | -3 | 3% | -18% | 1% | -3
O=C(O)c1ccc(-c2ccc(/C=N/Nc3ccc([N+](=O)[O-])cc3)o2)cc1 | ? | 1% | 24% | 3% | -6
CC(=O)Nc1ccc(NCc2cccs2)cc1 | 3 | ? | 14% | -1% | 1

High-throughput results from PubChem.
